Results filed as inconclusive are left out. A call without a number means that no potency is given here. Activity calls are given as the source filed them. Calls follow the shape of the dose curve; as a rule, active = well fitted inhibition curve with a large enough effect; inconclusive = small, poorly fitted or top-dose-only effect; inactive = no such curve, though single readings can be large or run the other way.
Test: BET inhibitor-based combinations targeting novel dependencies in MECOM-rearranged (r) AML: UCSD-AML1 cell line (AID 2202235); also: nearly all actives have a fitted effect of over 40% in size
Conditions: UCSD-AML1 AML cells viability, CellTiter-Glo, 48 h; series mostly up to 46 µM
Procedure, shortened: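 Normalized to DMSO and empty-well controls, the luminescence data from CellTiter-Glo after 48 hr drug exposure were fitted across 11 concentrations. Reported metrics are area under the dose-response curve and its Z-transformed form.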
With `O=C(O)C[C@H](O)C[C@H](O)/C=C/c1c(C2CC2)nc2ccccc2c1-c1ccc(F)cc1` the Potency was 2.63 µM (active). With `NCC(=O)Nc1ccc(-n2nc(C(F)(F)F)cc2-c2ccc3c(ccc4ccccc43)c2)cc1` the Potency was “inactive”. In the case of `COc1cc2c(NC3CCN(CC4CCCCC4)CC3)nc(N3CCCN(C(C)C)CC3)nc2cc1OCCCN1CCCCC1`, the Potency is reported as 10.5 µM (active). For `CC(C)N(CCCNC(=O)Nc1ccc(C(C)(C)C)cc1)C[C@H]1O[C@@H](n2ccc3c(N)ncnc32)[C@H](O)[C@@H]1O`, the Potency was “inactive”. With `Cc1cnc(Nc2cccc(CN3CCOCC3)c2)nc1Nc1cccc(S(=O)(=O)NC(C)(C)C)c1` the Potency was 1.32 µM (active). In the case of `C[C@@]1(c2cc(-c3cncnc3)c(F)cc2F)CCSC(N)=N1`, the Potency is reported as “inactive”. For `CC(C)N(CCCNC(=O)Nc1ccc(C(C)(C)C)cc1)C[C@H]1O[C@@H](n2cc(Br)c3c(N)ncnc32)[C@H](O)[C@@H]1O`, the Potency was “inactive”. For `CCCCOc1nc(N)c2c(n1)N(Cc1cccc(CN3CCCC3)c1)CC(=O)N2`, the Potency was “inactive”. For `Cc1nc(C(=O)NCC(=O)O)c(O)c2ccc(Oc3ccccc3)cc12`, the Potency was “inactive”. With `OCCn1cc(-c2cnc3nnn(Cc4ccc5ncccc5c4)c3n2)cn1` the Potency was “inactive”. With `COc1cc(C)c(Sc2cnc(NC(=O)c3ccc(CNC(C)C(C)C)cc3)s2)cc1C(=O)N1CCN(C(C)=O)CC1` (stereo not drawn) the Potency was 16.6 µM (active). In the case of `Cc1nnc(C(C)C)n1C1CC2CCC(C1)N2CCC(NC(=O)C1CCC(F)(F)CC1)c1ccccc1` (stereo not drawn), the Potency is reported as “inactive”. With `Cc1nn(C)c(COc2ccc(N3CCN(S(=O)(=O)N(C)C)CC3)cc2)c1-c1cccc2c(CCCOc3cccc4ccccc34)c(C(=O)O)n(CCN3CCOCC3)c12` the Potency was “inactive”.

— PubChem BioAssay (NCATS)
Potency is read from the fitted curve at half-maximal effect.
